The text below walks through data of PubChem BioAssay AID602293 (National Center for Advancing Translational Sciences (NCATS), 2012).

The structures appear in SMILES notation. The campaign covered roughly 1,300 compounds. About 30 (2%) were called active. Entries that show only a call come without a potency. Not shown: some 10% with an inconclusive outcome. The sample holds actives, similar compounds and a random draw of the others, so the mix is not that of the screen. The call rests on the fitted dose curve; in most records, active means well fitted inhibition curve with a large enough effect; inconclusive means small, poorly fitted or top-dose-only effect; inactive means flat fitted curve, though single readings scatter.
Potency means the concentration at half of the fitted maximal effect.

The nature of this assay: qHTS for antagonists of the Thyroid Stimulation Hormone Receptor: Hit Validation in HTRF Activity in a Luteinizing Hormone Receptor Cell Line. Particulars: LHR-expressing cell line, cAMP HTRF, antagonist mode; series mostly up to 58 µM. An excerpt: The thyroid-stimulating hormone receptor (TSHR) is a member of the 7 trans-membrane-spanning receptor (7TMR) family of cell surface receptors. TSHR-mediated hyperthyroidism is important in thyroid pathology. The development of small molecule antagonists of TSHR may lead to therapeutic approaches for TSHR-mediated hyperthyroidism caused by constitutively activating mutations or stimulating auto-antibodies associated with Graves' disease. Graves' disease is the leading cause of hyperthyroidism and is caused by autoantibodies that stimulate TSHR (TsAbs) causing thyroid growth and unregulated overproduction of thyroid hormones and existing treatments have liabilities (agranulocytosis). In addition, TSHRs are known to be expressed in multiple extrathyroidal tissues including bone, brain, kidney, testis, fat and cells of the immune system but the role of the TSHR in these tissues is not clear. Therefore, TSHR antagonists/inverse agonists could be used as probes of extrathyroidal TSHR function. Finally, TSHR inverse agonists, which are a subclass of antagonists that inhibit agonist-independent (or basal or constitutive) TSHR signaling, could be used to inhibit TSH-independent signaling in patients with recurrent or metastatic thyroid cancer who are receiving thyroid hormone to suppress TSH.
In collaboration between scientist from the NCGC and the NIDDK, a miniaturized HTRF high-throughput screen was developed. It's a cell based assay, where an anti cAMP antibody contains a fluorescent cryptate tag (excitation 337 nm; emission 620 nm) and the acceptor is cAMP-d2 (excitation 620 nm; emission 665 nm). When antibody and cAMP-d2 interact and are excited by a 337 nm light, a FRET occurs resulting in emission at 665 nm. The assay is competition between cAMP-d2 and cAMP (from the cell lysate). The homogeneous protocol allows for one step dispense after stimulation that is automation friendly. In order to confirm specificity of the compounds to the TSHR, a confirmatory assay was conducted on a similar family member, the Luteinizing Hormone (LH) receptor, transfected into a HEK 293 cell line, using an orthogonal detection technology to measure cAMP stimulation: antibody-based Homogeneous Time Resolved Fluorescence (HTRF).
NIH Chemical Genomics Center [NCGC]
NIH Molecular Libraries Probe Centers Network [MLPCN]
Assay Provider: Marvin Gershengorn, NIDDK
Homogeneous Time Resolved Fluorescence (HTRF) cAMP Assay. HEK 293 cells stably transfected with a vector containing the LH receptor and maintained under hygromycin selection were obtained from the laboratory of Dr. Marvin Gershengorn. Compounds were assayed using a HTRF cAMP detection kit (Cisbio) on the LH receptor transfected cell line. Briefly, 750 cells were plated in 2.5 ul/well of complete media (DMEM containing 10 % FCS, and 100 uM RO 20-1724) in 1536 well solid bottom white plates and 23 nl/well compound in DMSO solution or controls was added. Following 30 minute incubation at room temperature, 2.5 ul/well of labeled d2 cAMP and 2.5 ul/well of anti-cAMP antibody (both diluted 1:20 in lysis buffer) were added to each well using a flying reagent dispenser (Aurora Discovery, San Diego) . Plates were measured using the Envision plate reader (PerkinElmer, Boston, MA) with excitation at 330 nm and emissions of 615 nm and 660 nm.
(qHTS replaces the single test concentration by a dilution series.)
`O=C(Nc1nc(-c2ccc(Cl)cc2Cl)cs1)c1ccc(OCC2CCCO2)cc1` (stereo not given): the Potency result was “inactive”. The figure for `Cc1ccc(-n2c(Cl)c(Cl)nc(Cl)c2=O)cc1` is 37.9 µM (active).

`Cc1c(Cl)sn(-c2ccc(Cl)cc2)c1=O`: the Potency entry is “inactive”. On to `COc1ccc(NC(=O)/C(Cl)=C(/Cl)S(=O)Cc2ccccc2Cl)cn1` (stereo not given), for which the Potency was 37.9 µM (active). The figure for `CCN(CC)c1ccc2nc3ccccc3[n+](CC)c2c1` is 30.1 µM (active).

As to `O=C1NC(=S)S/C1=C\c1ccc2ccccc2c1`, the Potency entry was “inactive”. The entry for `COc1ccc(NS(=O)(=O)c2ccc3c(c2)Cc2ccccc2-3)cn1` is “inactive”; for `COc1cccc(NC(=O)Nc2nc(-c3ccc(OC)c(OC)c3)cs2)c1` it is 13.5 µM (active); for `O=C(Oc1c(Br)cc([N+](=O)[O-])cc1Br)c1cccnc1` it is “inactive”. The entry for `Cc1cccc(/C=C/C(=O)c2cc(Br)ccc(=O)c2O)c1` is “inactive”. The entry for `Cc1ccc2cccc(Oc3ncnc4scc(-c5ccccc5)c34)c2n1` is “inactive”. `CCC(C)(C)C1CCC(NC(=O)N2CCN(c3ccccc3O)CC2)CC1` (stereo not given): the Potency result is “inactive”. The entry for `COc1ccccc1-n1cnc2cc(NS(=O)(=O)c3ccc(Br)cc3)ccc21` is “inactive”; for `O=S(=O)(Nc1ccc2cn[nH]c2c1)c1cc(Br)ccc1Br` it is “inactive”; for `O=C(N1CCN=C1SCc1cccnc1)C12CC3CC(CC(C3)C1)C2` it is “inactive”. The entry for `O=C(Nc1ccccc1Cl)/C(Cl)=C(\Cl)S(=O)c1ccccc1` (stereo not given) is “inactive”; for `O=C(COc1ccc(Cl)cc1)Nc1ncc([N+](=O)[O-])s1` it is “inactive”.

In the case of `COc1ccc(CNC(=O)C(c2ccco2)N(C(=O)c2snc(C(N)=O)c2N)c2cccc(OC)c2)cc1` (stereo not given), the Potency was 13.5 µM (active). With `CC(C)(C)OC(=O)NCCCCCc1cn([C@@H](CO)C(=O)NCCCCCCCCCCC(=O)N2CCN(C(=O)OC(C)(C)C)CC2)nn1`, the Potency was 37.9 µM (active). `O=S(=O)(Nc1cccc(-c2cn3cccnc3n2)c1)c1ccc(-c2ccccc2)cc1`: the Potency entry was “inactive”. The figure for `O=[N+]([O-])c1ccc(Sc2cccc[n+]2[O-])c2nonc12` is 23.9 µM (active); for `COc1ccc(Cc2nc(C(=O)Nc3ccc(Cl)cc3)cs2)cc1` it is “inactive”; for `Clc1ccc(CSc2nnc(CNc3cccc(Cl)c3)o2)cc1` it is “inactive”. For `CCOC(=O)CCS(=O)(=O)c1nc(-c2ccccc2)cc(C(F)(F)F)n1`, the Potency result is “inactive”.

For `COc1ccc(/C=N/NC(=O)c2ccoc2C)cc1COc1c(C)cccc1C`, the Potency entry is “inactive”. Turning to `COc1cc2sc3ccc(-c4ccc(CN5CCOCC5)cc4)cc3c(=O)c2cc1OC`, the Potency entry was “inactive”. The entry for `CC1(C)CC2(CCCN3C(=O)CSC32)CCS1` (stereo not given) is “inactive”. `O=C(NCCC1=CCCCC1)C(=O)NCC1OCCCN1S(=O)(=O)c1ccccc1` (stereo not given): the Potency entry is “inactive”. With `O=C(Nc1nc2c(s1)CCCC2)c1ccc2ncsc2c1`, the Potency entry is “inactive”. The figure for `CC1=CC(=O)C(C(C)C)=C/C1=N/OS(=O)(=O)c1ccccc1` is 21.3 µM (active); for `CC(C)N(Cc1ccccc1)C(=O)COC(=O)c1cnc(Cl)c(Cl)c1` it is “inactive”.

On to `O=S(=O)(c1cc(C(F)(F)F)ccc1Cl)N1CCN(c2ncnc3ccccc23)CC1`, for which the Potency entry is “inactive”. The entry for `COc1cc2cnc(-c3ccccc3)c(-c3ccc(C#N)cc3)c2cc1OC` is “inactive”; for `N#C/C(=N\Nc1cccc([N+](=O)[O-])c1)C(=O)c1ccc(Br)cc1` it is “inactive”. The figure for `CCn1c(Cl)c(C=O)s/c1=N\S(=O)(=O)c1ccccc1` is 37.9 µM (active). Turning to `O=C(OCCc1cc2ccccc2c(=O)o1)c1ccccc1C(F)(F)F`, the Potency entry is “inactive”. The entry for `C=C(C)CNc1cc(S(=O)(=O)N2CCOCC2)ccc1Oc1ccccc1` is “inactive”; for `COC(=O)c1ccc(CN2C(=O)NC(Cc3c[nH]c4ccccc34)C2=O)cc1` (stereo not given) it is “inactive”; for `Cc1onc(-c2ccccc2Cl)c1C(=O)NC(=S)Nc1ccc(C(C)C)cc1` it is “inactive”. The entry for `CCc1ccccc1NC(=O)CN1CCN(C(=O)CNC(=O)Cc2cccc3ccccc23)CC1` is “inactive”; for `CCOc1ccccc1N1CCN(C(=O)CCCN2C(=O)c3cccc4cccc(c34)C2=O)CC1` it is “inactive”. As to `O=C(Nc1ccc(Cl)c(Cl)c1)Nc1ccccc1O`, the Potency result was “inactive”. The entry for `COc1ccc(S(=O)(=O)N2CCOC23CCN(C(=O)c2ccc(Cl)cc2Cl)CC3)cc1` is “inactive”. On to `CC1=NN(C(N)=S)C(=O)C1N=Nc1c(Br)cc(Br)cc1Br` (stereo not given), for which the Potency result was “inactive”. Consider `COc1cc(C(C)=O)ccc1OCC(=O)Nc1ccc(Cl)c(S(=O)(=O)N2CCOCC2)c1`, for which the Potency result was “inactive”. In the case of `CCCCNc1c(-c2cccc(-c3ccc(OC)cc3)c2)nc2ccc(C)cn12`, the Potency entry was “inactive”. With `COc1ccccc1N1CCN(c2nc(C)nc3c2oc2ccccc23)CC1`, the Potency entry was “inactive”. On to `Cc1ccc(C)c(N2CCN(C(=O)CCS(=O)(=O)c3ccc4c(c3)CCN4C(=O)C3CC3)CC2)c1`, for which the Potency result is “inactive”.

As for `COC(=O)c1ccc(-c2noc(CN(C)CCC3CCCCO3)n2)cc1` (stereo not given), the Potency entry was “inactive”. Regarding `CCCCCCSc1ccc(-c2nc3ccc(Cl)cn3c2NCCCC)cc1OC`, the Potency result was “inactive”. The entry for `COc1ccc(/C=N/n2c(SC)nnc(C(C)(C)C)c2=O)cc1` is “inactive”; for `CCN(CC)S(=O)(=O)c1ccc(Oc2ccc(S(=O)(=O)N(CC)CC)cc2)cc1` it is “inactive”; for `Cc1cc(C(=O)CCl)c(C)n1CCc1ccccc1` it is “inactive”.

As to `CCCSc1nsc(NC(=O)Nc2ccc(F)cc2F)n1`, the Potency entry is “inactive”.

Consider `Cc1cc(OCC(=O)Nc2cccc(S(=O)(=O)N3CCCC3)c2)ccc1Cl`, for which the Potency entry was “inactive”. The entry for `O=C(Nc1nc(-c2ccc(F)cc2)cs1)C1CCN(C(=O)c2ccc(F)cc2)CC1` is “inactive”; for `CCOC(=O)c1c(NC(NC(=O)C(C)C)C(Cl)(Cl)Cl)sc2c1CCC2` (stereo not given) it is “inactive”. As for `O=C(CSc1nc2cc(Cl)c(Cl)cc2[nH]1)c1ccc2c(c1)OCO2`, the Potency entry is “inactive”. The entry for `CC(Sc1nn(-c2ccc(F)cc2)c(=S)s1)C(=O)c1c(N)n(C)c(=O)n(C)c1=O` (stereo not given) is “inactive”. The entry for `COc1cc(/C=N/OCC(=O)NC23CC4CC(CC(C4)C2)C3)ccc1OCc1ccccc1` is “inactive”.

Take `O=C(COC(=O)c1ccccc1NS(=O)(=O)c1cccs1)NCC12CC3CC(CC(C3)C1)C2`: the Potency result was “inactive”. As for `COc1ccc(-c2csc(NC(=O)c3ccccc3NS(=O)(=O)c3ccc(F)c(F)c3)n2)cc1`, the Potency entry was “inactive”. The entry for `c1ccc2c(Cn3nnc4ccccc43)cccc2c1` is “inactive”; for `CC1=C/C(=N\OS(=O)(=O)c2ccccc2)C(C)=CC1=O` it is 30.1 µM (active). The entry for `O=C(Nc1ccc(SC(F)F)cc1)c1ccc2c(=O)n3c(nc2c1)CCC3` is “inactive”.
